# Sampled rows, rich in hits. Any-hit rate of the full collection: about 2.8%.
# Pol iota inh – DNA polymerase iota (human) inhibition; Q9UNA4; Pol iota fluorescent replication assay, 10 min; Potency, µM (series often up to 115 µM), without a hit: at the top dose activity, negative = inhibition, usual class: inhibitors; hit rate 1% among 390,000; AID 588590; further: potency means the concentration at half of the fitted maximal effect
#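 Pol iota at 10 nM preincubated 15 min with compounds at room temperature; reaction started with fluorescent substrate, 50 nM final. Fluorescence read kinetically at 0 and 10 min; buffer-only wells as negative control.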
# POLH inh – blocks human DNA polymerase eta activity; recombinant Pol eta, fluorescent DNA replication assay; hit rate 1.2% among 390,000; Potency, µM (titrated, usually from 114 µM), for the others: top-dose activity change, negative = inhibition, actives largely listed as inhibitors; AID 588591; Q9Y253; further: potency means the concentration at half of the fitted maximal effect; on the % scale 0 is the no-effect control and ±100 the full control effect
# Target sequence (Q9Y253 whole entry, looked up): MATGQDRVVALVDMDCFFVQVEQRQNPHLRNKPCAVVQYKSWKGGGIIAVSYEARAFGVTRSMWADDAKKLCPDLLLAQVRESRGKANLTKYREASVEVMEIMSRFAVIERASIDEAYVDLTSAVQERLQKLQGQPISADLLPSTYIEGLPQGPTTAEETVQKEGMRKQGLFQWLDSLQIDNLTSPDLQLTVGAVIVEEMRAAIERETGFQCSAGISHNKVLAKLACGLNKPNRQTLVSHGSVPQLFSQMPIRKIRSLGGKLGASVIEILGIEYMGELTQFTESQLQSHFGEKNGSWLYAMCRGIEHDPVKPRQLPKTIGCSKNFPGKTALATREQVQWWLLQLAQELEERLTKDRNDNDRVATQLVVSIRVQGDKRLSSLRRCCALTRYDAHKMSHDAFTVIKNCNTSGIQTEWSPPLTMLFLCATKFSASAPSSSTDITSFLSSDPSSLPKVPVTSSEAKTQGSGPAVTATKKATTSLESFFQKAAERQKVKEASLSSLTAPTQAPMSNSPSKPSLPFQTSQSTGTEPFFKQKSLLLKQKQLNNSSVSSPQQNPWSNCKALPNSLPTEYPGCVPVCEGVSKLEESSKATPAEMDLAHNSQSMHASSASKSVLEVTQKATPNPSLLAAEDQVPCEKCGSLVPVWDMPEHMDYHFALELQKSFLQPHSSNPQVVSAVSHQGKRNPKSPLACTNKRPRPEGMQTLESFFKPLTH
#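 Fluorescent replication assay: 50 nM final substrate added after a 15 min room-temperature compound preincubation with 10 nM enzyme. Signal taken at 0 min and again at 10 min.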
# Pol kappa inh – DNA polymerase kappa (human) inhibition | purified Pol kappa, fluorescent DNA synthesis assay, 10 min | Potency, µM (series often up to 107 µM), without a hit: at the top dose activity, negative = inhibition, hits mostly inhibitors | hit rate 0.53% among 400,000 | AID 588579; further: potency means the concentration at half of the fitted maximal effect; on the % scale 0 is the no-effect control and ±100 the full control effect
#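 50 nM final substrate added after 15 min RT preincubation of 10 nM Pol kappa with compound; fluorescence read at 0 and 10 min.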
# Pol beta inh – DNA polymerase beta (human) inhibition. P06746. Pol beta primer extension/strand displacement, fluorescence kinetic. Potency, µM (doses to about 114 µM), for inactives: at the top dose activity change, negative = inhibition, usual class: inhibitors. hit rate 1.3% among 340,000. AID 485314; further: potency means the concentration at half of the fitted maximal effect; on the % scale 0 is the no-effect control and ±100 the full control effect
#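 Homogeneous kinetic assay of primer extension and strand displacement by 10 nM Pol beta, preincubated 15 min at room temperature with compound before 50 nM substrate (final) was added. Read at 0 and 10 min; four-parameter Hill fit.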
# PI5P4K alpha inh – PI5P4K alpha (human) kinase inhibition | P48426 | PI5P4Kalpha enzyme, ADP-Glo luminescence, 60 min; hits give low values | max response, % | hit rate 1.2% among 330,000; active means max response of -50% or lower; inconclusive means between -30% and -50%; inactive means -30% or higher; further: value at the top dose of about 77 µM; on the % scale 0 is the no-effect control and ±100 the full control effect
#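 Compounds were pin-transferred onto PI5P4Kalpha and substrate in HEPES pH 7.4 buffer with EGTA, CHAPS and 5% DMSO. ATP (5 microM final) started the reaction, which ran 60 minutes at room temperature before ADP-Glo detection.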
# FEN1 inhibitor – blocks human flap endonuclease 1 | P39748 | Recombinant FEN1 flap cleavage, fluorescence, 15 min | Potency, µM (series often up to 114 µM), for the others: at the highest dose activity change, negative = inhibition, most hits filed as inhibitors | hit rate 0.35% among 390,000 | AID 588795; further: potency means the concentration at half of the fitted maximal effect; on the % scale 0 is the no-effect control and ±100 the full control effect; nearly all actives have a fitted effect of over 65% in size
#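 Reaction started by adding substrate (50 nM final) to 10 nM enzyme after 15 min room-temperature compound preincubation. Reads at 0 and 15 min, with data normalized and fitted to a four-parameter Hill equation.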
# Numbers without * were called inactive; ? = inconclusive; . = no result given; ! = not active in a repeat; [ ] = another dose, or the depositor's remark. Unless noted, the call rests on the fitted dose curve; in most records, active means well fitted curve in the direction sought with a large enough effect; inconclusive means small, poorly fitted or top-dose-only effect, or another doubt; inactive means no such curve, though single readings can be large; an effect the other way counts as inactive or inconclusive.
SMILES,Pol iota inh,POLH inh,Pol kappa inh,Pol beta inh,PI5P4K alpha inh,FEN1 inhibitor
O=C(Nc1ccc(-c2n[nH]c(=S)o2)cc1)c1ccccc1,0%,-21%,2%,15%,-63*,-7%
O=C(O)/C(=C\c1ccc(F)cc1)c1ccc(-c2ccccc2)cc1,108%,-11%,-5%,?,2,-6%
S=C(Nc1ccc2nccnc2c1)N1CCOCC1,144%,-4%,-19%,-1%,2,-6%
O=[N+]([O-])c1ccc(O)c(/C=N/Nc2ncnc3c2cnn3-c2ccccc2)c1,-8%,-4%,-13%,8%,-75*,-14%
CC1(C)[C@@H](O)CC[C@]2(C)[C@H]3C(=O)C=C4[C@@H]5C[C@@](C)(C(=O)O)CC[C@]5(C)CC[C@@]4(C)[C@]3(C)CC[C@@H]12,13%,-17%,34µM*!,11%,0,4%
O=C1C(=Cc2ccccc2O)SC(=S)N1CCCN1CCOCC1,.,-16%,.,.,-69*,.
CC(C)NC(=O)c1sc(=S)n2c1[nH]c(=O)c1ccc(C(=O)NCCc3ccc(Cl)cc3)cc12,?,?,-8%,-2%,-7,-17%
O=C1C(N2CCOCC2)=C(n2nnc3ccccc32)C(=O)c2ccccc21,?,45µM*,-7%,-4%,-10,-12%
Cc1c(-c2nsc(NC(=O)c3cccs3)n2)nnn1-c1ccc(Br)cc1,?,?,-21%,3.2µM*,.,13%
Cc1cccc(CNc2ncncc2-c2ccccc2C(F)(F)F)c1,.,.,-9%[60.1 µM],.,.,.
Cc1nc(N2CCC(C)CC2)c2c(C)c(C(=O)Nc3ccc4c(c3)OCCO4)sc2n1,13%,-25%,-3%,-4%,10,17%
O=[N+]([O-])c1cc(CN2CCN(c3cccc(C(F)(F)F)c3)CC2)c2cccnc2c1O,84%,-24%,-26%,18µM*,-68*,?
Nn1c(SCC(=O)NC2CCCCC2)nnc1C1CC1,1%,1%,-18%,0.32µM*,0,-1%
CCOC(=O)c1cccc(NC(=O)C2CCN(c3nnc(C)c4c(C)n(-c5ccccc5)nc34)CC2)c1,-4%,-20%,6%,0%,.,16%
NC(=O)C1CCN(CC(=O)Nc2nccs2)CC1,89µM*,-9%,-10%,-3%,0,2%
COc1ccc(N2CCN(S(=O)(=O)c3ccc(OC)c(-c4noc(C)n4)c3)CC2)cc1,30%,-17%,-7%,?,.,-22%
Cc1[nH]n(C(N)=S)c(=O)c1N=Nc1cccc(C(F)(F)F)c1,137%,-3%,-1%,17%,-3,0%
COc1ccc(C(=O)COC(=O)C2CCC(=O)N2)cc1 (centres undefined),80%,6%,-16%,0%,1,1%
COc1ccc2[nH]c3c(NCCCOC(C)C)ncnc3c2c1,8%,-36%,-1%,-22%,-3,?
CCCOc1ccc(-c2nn(-c3ccccc3)cc2/C=C2\SC(N)=NC2=O)cc1C,-2%,-14%,-10%,8%,-9,5%
CN(C)c1ccc(-c2csc(C(O)c3cccc(Cl)c3)n2)cc1 (centres undefined),.,.,.,.,0,.
N#CC1=C2SCN(Cc3ccco3)CN2C(=O)CC1c1ccc(Cl)cc1 (centres undefined),-4%,-12%,-31%,-24%,?,-8%
Cc1cc(C)nc(N/N=C/C2=C(N3CCOCC3)C(=C\c3ccc(Cl)cc3)/CC2)n1,?,-6%,-16%,-7%,-13,-17%
COc1ccc(OC)c(NC(=O)COC(=O)CN(C)S(=O)(=O)c2ccc(C)cc2)c1,30%,-1%,-10%,5%,1,-7%
COc1ccc(-c2n[nH]c(C(F)(F)F)c2-c2cc3ccccc3o2)c(O)c1,79µM*,-11%,-3%,0%,.,-25%
SMILES,Pol iota inh,POLH inh,Pol kappa inh,Pol beta inh,PI5P4K alpha inh,FEN1 inhibitor
COc1cccc2c1Oc1ncccc1N(C(=O)CCC(=O)NCCC(C)C)C2,-9%,-11%,-6%,1%,.,11%
COCCN=c1scc(-c2cccs2)n1/N=C/c1ccc(O)c(O)c1O,?,?,?,4.5µM*,?,?
Cc1ccccc1NC(=O)Cn1c(=O)n(CCc2ccccc2)c(=O)c2sc3ccccc3c21,5%,-5%,-7%,-17%,.,9%
CN(C)c1ccc(/C=C/c2ccnc3ccccc23)cc1O,15%,.,5%,.,.,-5%
COc1ccc(NC2CCCN(C(=O)c3cccc(C)n3)C2)cc1OC (centres undefined),50µM*,-2%,?,3%,1,1%
C#CCOCCOCCOCCNc1nc(N2CCN(C(=O)[C@H](Cc3ccc(O)cc3)n3cc([C@@H](N)C(C)CC)nn3)CC2)nc(N2CCN(C(=O)[C@H](Cc3cc4ccccc4[nH]3)n3cc([C@@H](N)C(C)CC)nn3)CC2)n1 (some centres undefined),28µM*,-9%,-13%,25µM*,?,-7%
Cc1ccccc1OCc1ccc(-c2nc(C#N)c(N3CCN(c4cccc(Cl)c4)CC3)o2)o1,3%,-10%,-9%,23%,.,-11%
O=C1C(Cl)=C(Nc2ccccc2)C(=O)c2ccccc21,36%,-14%,10%,0%,4,-10%
N#Cc1c(N(CCO)CCO)nc(N)c2c(N)nc3c(c12)CC(=O)N3Cc1cccs1,3.5µM*,40µM*,-9%,2%,?,-24%
Cc1nn(-c2ccccc2)c(N2CCCC2)c1/C=N/NC(=S)Nc1ccccc1F,14%,-21%,-8%,38%,25,6%
C=CCn1c(SCc2cc(=O)n3ccsc3n2)nc2ccccc2c1=O,-18%,19%,-21%,?,-5,-12%
Cc1nc(SCC(N)=O)c([N+](=O)[O-])[nH]1,115%,-12%,6%,-11%,1,2%
O=c1[nH]c2cc3c(cc2cc1CN(Cc1cccs1)Cc1nnnn1Cc1ccco1)OCCO3,?,18µM*,25µM*,32µM*,-83*,-9%
O=C1c2ccccc2C(=O)N1c1cccc(-c2csc(Nc3ccc4c(c3)OCO4)n2)c1,.,.,.,28µM*,.,.
Cc1cc(-c2ccco2)c(C#N)c2nc3ccccc3n12,?,10µM*,?,8.9µM*,?,?
COC(=O)c1c(C)sc(-c2c(-c3ccc(F)cc3)[nH]c3[nH]c(=O)[nH]c(=O)c23)c1O,?,.,?,56µM*,.,-1%
O=C(CN1C(=O)S/C(=C\c2cc(Cl)c(O)c(Cl)c2)C1=O)Nc1ccccc1,?,?,-18%,13%,-86*,-14%
CC(C)N(C(=O)N1CCN(c2ccnc3cc(Cl)ccc23)CC1)C(C)C,36%,-21%,-12%,24%,7,3%
CC(C)C(=O)Nc1ccc(C(=O)NNC(=O)C(c2ccccc2)c2ccccc2)cc1,79µM*,-10%,-16%,?,.,6%

# High-throughput results (PubChem BioAssay)
